Assay [1] in a line: CCTE_Shafer_MEA_dev_per_burst_interspike_interval: CCTE's Neural Network Formation Assay for Burst Interspike Interval, Shafer Lab (AID 2284044).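 Further: mean spike spacing inside bursts as AUC over recordings on days 5 7 9 12.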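 On AC50: potency for a decrease of within-burst interspike interval below DMSO level.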 In short, it runs like this: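 Spontaneous activity of maturing rat cortical networks is recorded on DIV 5, 7, 9 and 12 under chronic compound exposure beginning at plating. Endpoint: burst interspike interval well-mean, collapsed into trapezoidal AUC and fitted in the negative direction relative to DMSO.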

The nature of assay [2]: CCTE_Shafer_MEA_dev_burst_duration_mean: CCTE's Neural Network Formation Assay for Mean Burst Duration, Shafer Lab (AID 2284045). In short, it runs like this: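 Mean single-electrode burst duration (first to last spike), averaged over bursting electrodes per well, then integrated as area-under-curve across recordings at days 5, 7, 9 and 12. Rat cortical cultures on MEAs, compound present from plating, refreshed at feeds.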

Assay [3] is described as follows: CCTE_Shafer_MEA_dev_interburst_interval_mean: CCTE's Neural Network Formation Assay for Mean Interburst Interval, Shafer Lab (AID 2284046).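 Further: well-mean interburst interval of bursting electrodes as AUC over four recording days; curve fitted for decrease in interburst interval relative to DMSO.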 The procedure, abridged: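 Recordings on days 5, 7, 9 and 12 give well-mean interburst interval across actively bursting electrodes, summarized as area under the curve. Cultures: rat cortical neurons, continuous exposure from day 0, compound renewed at feeds; decrease analyzed versus DMSO.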

Assay [4] in a line: CCTE_Shafer_MEA_dev_inter_network_spike_interval_mean: CCTE's Neural Network Formation Assay for Mean Inter-network Spike Interval, Shafer Lab (AID 2284047).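 On AC50: potency for a decrease in mean inter-network spike interval below DMSO.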 The procedure, abridged: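 Primary rat cortical neurons on 16-electrode MEA wells, exposed from plating day 0 through DIV 12, compound renewed at DIV 5 and 9 media changes. Mean interval between network-spike peaks recorded DIV 5, 7, 9, 12; collapsed as trapezoidal AUC, fitted downward versus DMSO.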

The nature of assay [5]: CCTE_Shafer_MEA_dev_network_spike_number: CCTE's Neural Network Formation Assay for Number of Network Spikes, Shafer Lab (AID 2284048).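 Further: synchronized bursts across electrodes counted on days 5 7 9 12 and integrated as AUC.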 In short, it runs like this: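 Number of network spikes (coordinated firing across electrodes) recorded on days 5, 7, 9 and 12 and summarised as area under the curve. Rat cortical cultures on MEA, continuous compound exposure with full medium/treatment exchange at DIV 5 and 9.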

Assay [6] in a line: CCTE_Shafer_MEA_dev_network_spike_peak: CCTE's Neural Network Formation Assay for Mean Number of Electrodes in Network Spike, Shafer Lab (AID 2284049).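 Further: fitted for loss of signal meaning fewer electrodes in network spikes than DMSO.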 The procedure, abridged: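 Rat cortical primary culture, 1.5 x 10^5 cells/well, 48-well MEA (16 electrodes/well). Dosing day 0 through DIV 12, full media/compound exchange DIV 5, 9. AxIS adaptive spike detection; AUC over days 5/7/9/12; loss-of-signal vs DMSO.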

The subject of another assay is DIO2 (gene 1734). In words: CCTE_GLTED_hDIO2: CCTE's human Deiodinase 2 (DIO2) Inhibition Assay, Great Lakes Toxicology and Ecology Division (GLTED) Lab (AID 2284050; active means hit-call score of the fitted dose curve at least 0.9, where 1 is the maximum). In short, it runs like this: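 Readout: absorbance from Sandell-Kolthoff detection of free iodide released by human DIO2 during a 3 h incubation with chemical. Cell-free format, n=3; activity fitted relative to DMSO negative control.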

Assay [7] can be described thus: CCTE_Shafer_MEA_dev_network_spike_duration_std: CCTE's Neural Network Formation Assay for Standard Deviation of Network Spike Duration, Shafer Lab (AID 2284052).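 Further: hits are decreases in network spike duration SD versus DMSO vehicle.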 The procedure, abridged: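 Primary rat cortical neurons on PEI-coated 16-electrode MEA wells, exposed from plating day 0 through day 12 with compound renewed at DIV 5 and 9. Network spike duration SD recorded on days 5, 7, 9, 12, collapsed as trapezoidal AUC; loss-of-signal fit versus DMSO.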

The nature of assay [8]: CCTE_Shafer_MEA_dev_per_network_spike_spike_number_mean: CCTE's Neural Network Formation Assay for Mean Number of Spikes in a Network Spike, Shafer Lab (AID 2284053).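 On AC50: fitted as decrease in spikes per network spike relative to DMSO.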 The procedure, abridged:
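Primary rat cortical neurons on 48-well, 16-electrode MEA plates were exposed from plating to DIV 12, with dosing renewed on DIV 5 and 9. Spikes per network spike (0.05 s peak window) were recorded on DIV 5, 7, 9 and 12 and collapsed as trapezoidal AUC versus DMSO.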

Another assay concerns DIO3 (gene 1735). Description: CCTE_GLTED_hDIO3: CCTE's human Deiodinase 3 (DIO3) Inhibition Assay, Great Lakes Toxicology and Ecology Division (GLTED) Lab (AID 2284055; active means hit-call score of the fitted dose curve at least 0.9, where 1 is the maximum;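 further: potency is for inhibition seen as loss of released iodide signal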). The procedure, abridged: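 hDIO3 (adenovirus-expressed) + test chemical, 3 h incubation; free iodide quantified by Sandell-Kolthoff reaction, absorbance read-out. DMSO negative control, n=3.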
Assay [9] in a line: CCTE_Shafer_MEA_dev_LDH: CCTE's Lactate Dehydrogenase Assay for Cytotoxicity in the Neural Network Formation Assay, Shafer Lab (AID 2284068; active means hit-call score of the fitted dose curve at least 0.9, where 1 is the maximum;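 further: exposure for twelve days from plating with re-dosing on DIV 5 and 9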). In short, it runs like this: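 Primary rat cortical neurons were plated on PEI/laminin MEA plates and exposed from day 0 for twelve days, with compound renewed at DIV 5 and 9. Cytotoxicity was determined by spectrophotometric LDH assay relative to DMSO.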

Assay [10] in a line: CCTE_Shafer_MEA_dev_AB: CCTE's Alamar Blue Assay for Cytotoxicity in the Neural Network Formation Assay, Shafer Lab (AID 2284083; active means hit-call score of the fitted dose curve at least 0.9, where 1 is the maximum;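 further: twelve days of exposure from plating with re-dosing on DIV 5 and 9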). In short, it runs like this: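 Primary rat cortical neurons on PEI-coated 48-well MEA plates, 1.5 x 10^5 cells/well in laminin drop; compound exposure from day 0 of plating for twelve days, renewed at medium changes on DIV 5 and 9. Viability read as resazurin reduction by fluorescence, relative to DMSO.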

Assay [11] in a line: CCTE_Shafer_MEA_acute_LDH: CCTE's Lactate Dehydrogenase Assay for Cytotoxicity in the Neural Acute Assay, Shafer Lab (AID 2284086; active means hit-call score of the fitted dose curve at least 0.9, where 1 is the maximum;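 further: active means LDH release rises above DMSO vehicle level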). In short, it runs like this: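 LDH absorbance at 490 nm in medium taken right after 40-min compound exposure; rat primary cortical neuron networks on MEA plates, days post-plating 13 or 15. Increase over DMSO baseline scored as cytotoxicity.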

Assay [12] is described as follows: CCTE_Shafer_MEA_dev_mutual_information_norm: CCTE's Neural Network Formation Assay for Mutual Information Normalization, Shafer Lab (AID 2284091).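 On AC50: mutual information between electrodes summarised as area under curve across four recording days; potency is for a decrease in mutual information relative to DMSO.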 The procedure, abridged: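 Shared information across electrodes, tracked on days 5, 7, 9 and 12 of network development and collapsed as trapezoidal area under the curve. Rat cortical cultures were treated continuously from plating, with treatment renewed at feeds on DIV 5 and 9; DMSO baseline, negative-direction fit.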

Assay [13] can be described thus: CCTE_Shafer_MEA_acute_AB: CCTE's Alamar Blue Assay for Cytotoxicity in the Neural Acute Assay, Shafer Lab (AID 2284069; active means hit-call score of the fitted dose curve at least 0.9, where 1 is the maximum;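 further: active compounds lower the viability signal compared with DMSO wells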). The procedure, abridged: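 Primary rat cortical neurons on MEA plates, exposed acutely after baseline recording on day 13 or 15 post-plating. Viability by CellTiter Blue resazurin reduction (1:6 reagent dilution), fluorescence 544/590 nm; loss of signal versus DMSO.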
(In general: Resazurin is reduced to fluorescent resorufin, in cell work by metabolically active cells.)

Assay [14] can be described thus: IUF_NPC1b_proliferation_BrdU_72hr: Leibniz Research Institute for Environmental Medicine (IUF) 72-hour Neural Progenitor Cell Bromodeoxyuridine (BrdU) Proliferation Assay (NPC1b) (AID 2284207). The procedure, abridged: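 Human fetal cortex-derived (GW 16-19) neural progenitor spheres, 0.25-0.35 mm, one per well in EGF/FGF proliferation medium, exposed to compound for 72 h at 37C, pH 7.2-7.6. BrdU incorporation over the final 16 h read by luminescence ELISA, relative to DMSO.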

Assay [15] can be described thus: IUF_NPC1a_proliferation_area_72hr: Leibniz Research Institute for Environmental Medicine (IUF) 72-hour Neural Progenitor Cell Proliferation Area Assay (NPC1a) (AID 2284208). The procedure, abridged:
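Measured in 3D suspension: each well held one primary hNPC sphere grown with EGF and FGF at pH 7.2-7.6. Compound stayed on for 72 h, then area was imaged; spheres lacking growth factors defined reduced proliferation.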

The nature of assay [16]: IUF_NPC1_viability_72hr: Viability Assessment at 72 hours in the Leibniz Research Institute for Environmental Medicine (IUF) Neural Progenitor Cell Proliferation Assay (NPC1) (AID 2284209). In short, it runs like this: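 Alamar blue fluorescence (RFU) after 72 h exposure, normalized to DMSO baseline. hNPC spheres from GW 16-19 fetal cortex, single sphere per well in growth-factor medium; no compound renewal.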

A short description of assay [17]: CCTE_Mundy_HCI_Cortical_Synap_Neur_Matur_NeuriteSpotCountPerNeuriteLength: CCTE's Synaptogenesis and Neurite Maturation Assay in rat cortical cells for Neurite Spot Count per Neurite Length, Mundy Lab (AID 2284210). In short, it runs like this:
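Synaptophysin spots per unit neurite length, measured by automated imaging of MAP2/synaptophysin/Hoechst-stained neurons. Cultures from rat cortex received chemical at DIV 7 with media change through DIV 12; glial growth arrested by AraC at DIV 5; DMSO baseline.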

Assay [18] is described as follows: CCTE_Mundy_HCI_Cortical_Synap_Neur_Matur_BPCount: CCTE's Synaptogenesis and Neurite Maturation Assay in rat cortical cells for Branch Point Count, Mundy Lab (AID 2284211). In short, it runs like this: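 In this multiplexed morphology assay, cortical cells from rat receive chemicals at DIV 7 and are fixed at DIV 12, then immunostained and imaged; branch points are counted, with DMSO as baseline.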

Each structure is given as a SMILES string. Records with an inconclusive call do not appear. Active and inactive are the calls of the source. How the source made its calls, unless noted: active means hit-call score of the fitted dose curve at least 0.9, where 1 is the maximum; inactive means score below 0.9.

As a reminder, the AC50 is the concentration at which the activity in the assay is half-maximal.

On to `CCC(C)(C)C(=O)O[C@H]1C[C@@H](C)C=C2C=C[C@H](C)[C@H](CC[C@@H]3C[C@@H](O)CC(=O)O3)[C@H]21`, for which the result in [1], in assay [2], in assay [5], in [7], in assay [11] and in assay [12] was inactive. The AC50 in assay [3] was 887 nM (active); in assay [4] it was 506 nM (active); in assay [6], 688 nM (active); in the assay on DIO2 (gene 1734), 64500 nM (active); in assay [8] it was 1100 nM (active); with DIO3 (gene 1735), 97800 nM (active). Moreover, the AC50 in assay [9] is 368 nM (active); in [10], 1750 nM (active).

With `COc1cccc(-c2ccc(/C=C\CN3CCCCCC3)cc2Cl)c1`, the AC50 with DIO2 (gene 1734) was 77700 nM (active); in the assay with DIO3 (gene 1735), 32800 nM (active). Further, the molecule was classed as inactive in assay [11].

On to `CC(C)=CCCC(C)=CC=O`, for which the AC50 was 100000 nM (active) with DIO2 (gene 1734) and 31300 nM (active) in the assay on DIO3 (gene 1735). Also, the outcome in assay [13] and in assay [11] was inactive.

Consider `CCOC(=O)c1ccc(C2CCC(NC[C@H](O)COc3ccc(O)c(NS(C)(=O)=O)c3)CC2)cc1` (stereo partly drawn), for which the figures for the AC50 in the assay with DIO2 (gene 1734) and with DIO3 (gene 1735) were 105000 nM (active) and 126000 nM (active), respectively. Besides, the outcome in assay [13] and in assay [11] was inactive.

`Cc1[nH]cnc1C[C@H]1CCc2c(C)c3ccccc3n2C1=O`: the molecule was called inactive in [13] and in assay [11].

`CCCN(C1CCN(C(=O)C2CCNCC2)CC1)[C@@H]1CCc2ccc(OC)cc2C1`: the molecule was called inactive in [13] and in assay [11].

For `CNCc1ccc(NC(=O)c2c[nH]c3c2C(=O)CCC3)cc1`, the outcome in assay [1], in assay [2], in assay [3], in [4], in assay [5] and in assay [7] was inactive. Further, the molecule was called inactive in assay [10]. The AC50 is 2030 nM (active) in assay [6], 2490 nM (active) in [8], 865 nM (active) in assay [9] and 755 nM (active) in assay [12].

With `O=P(OC(CCl)CCl)(OC(CCl)CCl)OC(CCl)CCl`, the outcome in assay [1], in assay [2], in assay [3], in [4], in assay [5] and in assay [7] was inactive. Besides, the molecule was classed as inactive in [8], in [9], in assay [13], in [10], in [11] and in assay [12]. Moreover, the result in assay [14], in assay [15], in assay [16] and in assay [17] was inactive. Moreover, the AC50 was 2980 nM (active) in [6] and 6930 nM (active) in assay [18].

As to `On1ccccc1=S`, the outcome in assay [13] and in assay [11] was inactive.

In the case of `Cn1cnc([N+](=O)[O-])c1Sc1ncnc2nc[nH]c12`, in assay [11], the result was inactive.

Turning to `CCCCC(CC)COC(=O)CCCCCCCCC(=O)OCC(CC)CCCC` (stereo not drawn), the molecule was called inactive in [13] and in assay [11].

As to `CC[C@H](C)C(=O)O[C@H]1C[C@@H](C)C=C2C=C[C@H](C)[C@H](CC[C@@H]3C[C@@H](O)CC(=O)O3)[C@H]21`, the AC50 in assay [1] is 2900 nM (active); in [3], 2900 nM (active); in assay [4], 1980 nM (active); in assay [6], 1560 nM (active); in the assay on DIO2 (gene 1734), 82500 nM (active); in assay [8], 2220 nM (active). In addition, the concentration at half-maximal activity (AC50) in the assay with DIO3 (gene 1735) is 100000 nM (active); in [9] it was 956 nM (active); in assay [10], 10000 nM (active). In addition, the molecule was called inactive in assay [2], in assay [5], in [7] and in assay [12].

Take `Clc1nc(Cl)c(Cl)c(Cl)c1Cl`: the concentration at half-maximal activity (AC50) in the assay with DIO2 (gene 1734) was 14800 nM (active); with DIO3 (gene 1735) it was 920 nM (active).
